Test results from PubChem BioAssay AID1460 (National Center for Advancing Translational Sciences (NCATS), 2008).
Screen size: about 270,000 compounds; about 5,800 (2.1%) were called active. Roughly 16% stayed inconclusive and do not appear here. This is one part of a sample in which actives are shown more often than they occur. Calls come from the whole dose curve; as a rule, active = well fitted inhibition curve with a large enough effect; inconclusive = small, poorly fitted or top-dose-only effect; inactive = flat fitted curve, though single readings scatter.

Molecular target: Microtubule-associated protein tau (Homo sapiens) (UniProt P10636)
Sequence (P10636 561-689 P618L limits assumed): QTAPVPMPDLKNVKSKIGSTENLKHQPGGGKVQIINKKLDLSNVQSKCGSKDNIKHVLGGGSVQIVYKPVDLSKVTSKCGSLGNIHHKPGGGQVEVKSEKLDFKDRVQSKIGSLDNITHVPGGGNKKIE
Experiment: qHTS for Inhibitors of Tau Fibril Formation, Thioflavin T Binding; note: nearly all actives have a fitted effect of over 55% in size
Conditions: recombinant tau K18 P301L (four-repeat tau fragment), heparin-induced fibrillization, ThT fluorescence; series mostly up to 57.4 µM; activity, negative = inhibition: at the top concentration
Method in brief: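 Heparin-induced fibrillization of the P301L-mutant K18 repeat-domain fragment of human tau was followed by ThT binding in quantitative high-throughput format.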
% is set by controls: 0 for no effect and ±100 for the full control effect; potency is the fitted concentration of half-maximal effect.

activity, negative = inhibition, inactive:
COc1cccc(CNC(=O)C2CCN(S(=O)(=O)c3ccc4c(ccn4C)c3)CC2)c1 3.32%
CCOC(=O)c1cc(-c2ccccc2)n(CCC(=O)Nc2ccccc2CC)c1C -1.04%
COCCNC(=O)CSc1c(C)cnc2c1c(=O)n(C)c(=O)n2C -7.06%
OCCC1CN(Cc2cccc(OC3CCCC3)c2)CCN1Cc1ccsc1 (stereo not given) -12.6%
O=C(c1ccc(Br)cc1)N(Cc1cccs1)c1ccc(F)cc1 -14%
Cc1ccc(-c2cc(C(=O)N/N=C/C=C/c3ccco3)c3ccccc3n2)cc1C -8.53%
CC1Cc2cc(S(=O)(=O)CCC(=O)NCc3ccc(Cl)cc3)ccc2N1C(=O)C1CC1 (stereo not given) 6.6%
COc1ccc(C(=O)CSc2c(C(C)C)cnc3c2c(=O)n(C)c(=O)n3C)cc1 -12.6%
COc1ccc(-c2csc(NC(=O)c3ccc(N4C(=O)CCC4=O)cc3)n2)cc1OC -10.6%
Cc1cc(Nc2ccccc2)nc(N)n1 0.943%
CCOc1ccc(/C=N/NC(=O)C(C)Sc2ccccn2)cc1OCC (stereo not given) -11%
CCC(=O)Nc1ccc(C(=O)Nc2cccc(OC)c2)cc1 -2.56%
CC(C)C(=O)Nc1nc2c(s1)CC(C(C)(C)C)CC2 (stereo not given) -5.04%
Cc1ccc(C(=O)N/C(=C\c2ccco2)C(=O)N2CCSCC2)cc1C -2.66%
CCc1nnc(NC(=O)/C=C/c2ccc(C)o2)s1 -4.8%
Cc1c(CCNC(=O)c2ccc(C(F)(F)F)cc2)sc2nc(-c3ccc(F)cc3)nn12 2.81%
Cc1ccc(NC(=O)c2cc3cc(C)ccc3n2C)cc1 -1.89%
O=C(CCS(=O)(=O)c1ccccc1)N(Cc1cccnc1)c1nc2c(F)cccc2s1 -5.97%
CCOC(=O)CCCNC(=O)COC(=O)/C=C/c1ccc2c(c1)OCO2 4.19%
Cc1ccc2nc(SCc3nnc(-c4ccccc4[N+](=O)[O-])o3)c(C#N)cc2c1 -1.14%
CC(=O)Nc1ccc(S(=O)(=O)N2CCN(c3ccccc3)CC2)cc1 -2.11%
COC(=O)c1ccc(C(=O)OC)c(NC(=S)N2CCCCC2)c1 -4.54%
CC(=O)c1cc(C#N)c(N2CCCCC2)nc1C 0.825%
CC(CNC(=O)c1nnc(Cc2cccc(F)c2)o1)c1ccccc1 (stereo not given) 6.43%
c1ccc(Nc2nc(-c3ccncc3)cs2)nc1 -22.3%
COc1ccc(C=Nc2cccc3ncccc23)cc1 -11.3%
COc1ccccc1CNC(=O)C(=O)NCC(c1ccco1)S(=O)(=O)c1ccc(F)cc1 (stereo not given) -8.71%
Cc1oc2ncnc(N3CCOCC3)c2c1C(=O)NCCc1ccccc1 4.33%
CC(CC(=O)O)C(=O)c1ccc(Cl)c([N+](=O)[O-])c1 (stereo not given) -0.522%
CCc1ccc(N(CC)C(=O)CCn2cnc3onc(-c4ccc(F)cc4)c3c2=O)cc1 -16.1%
CCN(CC)S(=O)(=O)c1cc([N+](=O)[O-])ccc1N=Nc1c(O)n(C)c2ccccc12 -9.16%
Cc1cc(F)ccc1NS(=O)(=O)c1ccc(-n2cccn2)cc1 0.124%
Cc1noc(C)c1/C=N/Nc1ccc2ccccc2n1 -14.4%
O=C(Nc1ccc(F)cc1F)c1cnn(-c2ccc(F)cc2)c1-n1cccc1 7.82%
COc1ccc(N2CCN(S(=O)(=O)c3ccc(-c4coc(C)n4)cc3)CC2)cc1 -7.63%
COc1ccccc1N=Cc1c(O)c2ccccc2oc1=O -10.1%
COc1ccc(CNC(=O)C2=Cc3cccc(OC)c3OC2)cc1OC -1.13%
COc1ccccc1N1CCN(S(=O)(=O)CCNC(=O)COc2ccc(F)cc2)CC1 -9.39%
CCOC(=O)CSC1=Nc2ccccc2C2=NC(CCC(=O)NCc3ccc(F)cc3)C(=O)N12 (stereo not given) 3.95%
Cc1ccc(CNC(=O)CCC(=O)N2Cc3ccccc3Oc3ncccc32)cc1 10.7%
Cc1onc(-c2ccc(F)cc2F)c1C(=O)Nc1cccc(C(F)(F)F)c1 1.56%
C=CCNC(=S)NNC(=O)c1cc(Cl)ccc1OC -14.5%
COc1ccc(-n2c(=O)c3sc4ccccc4c3n(CC(=O)Nc3cccc(C)c3)c2=O)cc1 -3.04%
O=C(c1cccc(Br)c1)N1CCN(Cc2cc(=O)n3nc(-c4ccccc4)sc3n2)CC1 -9.34%
CCOc1ccc(N(CC)S(=O)(=O)N2CCCC(C(=O)NCc3ccc(SC)cc3)C2)cc1 (stereo not given) -12.8%
Cc1cc(-c2ccc(/C=N/n3cnnc3)o2)c([N+](=O)[O-])cc1C 5.29%
Cc1nnc(SCc2cc(=O)c3cc(F)ccc3[nH]2)n1C -1.18%
CC(Nc1ccc(-c2nc(-c3ccco3)no2)cc1[N+](=O)[O-])c1ccccc1 (stereo not given) -14.2%
Cc1nnc(C)n1-c1ccc(C(=O)Nc2cccc(Br)c2)cc1 -13.8%
O=C(NCCc1ccccc1)C(=O)NCC(c1ccco1)S(=O)(=O)c1ccccc1 (stereo not given) 13.8%
COc1ccc(CCNC(=O)c2cc3cccc4c3n2CC(C)S4)c(OC)c1OC (stereo not given) -16.6%
Cc1cccc(C2=N/C(=C/c3cccs3)C(=O)O2)c1 -11.6%
COC(=O)C1=C(C)N(c2ccc(Br)cc2)C(=O)/C1=C\c1ccco1 3.15%
Cc1cccc(C(=O)NNC(=O)c2cccc([N+](=O)[O-])c2)c1 -1.12%
CCc1ccccc1NC(=O)Cn1c(=O)n(-c2cccc(C)c2)c(=O)c2c1c1cc(OC)ccc1n2C 9.95%
CCCOc1ccc(NC(=O)CC2C(=O)N(c3ccccc3)C(=O)N2Cc2ccco2)cc1 (stereo not given) -1.41%
COc1cccc(CNC(=O)C(=O)NCC(c2cccs2)S(=O)(=O)c2ccccc2)c1 (stereo not given) 0.11%
O=C(Nc1nnc(C2CC(=O)N(c3ccc(Cl)cc3)C2)s1)c1ccco1 (stereo not given) 8.55%
Cc1ccc(Cl)cc1N1CCN(C(=O)c2cn(C)c3ccc(S(=O)(=O)N(C)C4CCCCC4)cc3c2=O)CC1 -2.4%
COc1ccc(OC)c(CNC(=O)c2c3c(nc4ccccc24)C(=O)N(C2CCCCC2)C3)c1 8.16%
O=C(CSc1nnc(Nc2ccccc2)s1)Nc1cccnc1Cl -18.4%
CC(C)CNc1ncnc2c1nnn2C -0.799%
Cn1c(=O)n(Cc2c(F)cccc2Cl)c(=O)c2c1nc1n2CCN1c1ccc(F)cc1 -8.2%
COc1cc(NC(=O)Cn2c(=O)n(Cc3ccco3)c(=O)c3oc4ccccc4c32)cc(OC)c1 8.95%
Cc1ccc(Cl)cc1NC(=O)Cc1ccc(-n2c(C)nc3cccnc32)cc1 -0.615%
CC(=O)N1c2ccccc2CC1C(=O)N1CCN(c2ccc(F)cc2)CC1 (stereo not given) -7.29%
COCC(C)NS(=O)(=O)c1ccc(N2CCCCS2(=O)=O)cc1 (stereo not given) 6.23%
COc1cccc(NC(=O)c2ccc3c(SCC(=O)O)c4c(nc3c2)CCCC4)c1 0.652%
CCOCCc1nn2c(=O)cc(COC(=O)CNC(=O)c3ccc(C(C)(C)C)cc3)nc2s1 -14%
Cc1c(NC(=O)Nc2ccccc2)cccc1[N+](=O)[O-] -10.4%
Brc1ccc(CSc2ccc(-c3ccco3)nn2)cc1 -16.9%
CCOc1ccc(NC(=O)c2cn(C3CCCCC3)c(=O)c3c2c2ccccc2n3C)cc1 -9.2%
CCN1/C(=C/c2ccc3ccc(C)cc3[n+]2CC)Sc2ccccc21 -14.4%
CN1c2ccc(Cl)cc2-c2nc(SCC(=O)Nc3cc(F)ccc3F)ncc2S1(=O)=O 4.12%
CNc1ccc(-c2nc(-c3ccco3)no2)cc1[N+](=O)[O-] 3.41%
Cc1c2cnn(-c3ccccc3)c(=O)c2c(C)n1C(C)C(=O)Nc1ccc(Br)cc1F (stereo not given) -2.01%
Cc1cc(-c2n[nH]c(=S)n2/N=C/c2ccco2)n[nH]1 -14.8%
CCOc1ccc(NC(=O)C(=O)NCCc2csc3nc(-c4ccccc4F)nn23)cc1 -9.2%
Cc1ccc(-c2nc(Cn3c(=O)cc(-c4ccccc4)c4c(C)nn(C)c43)c(C)o2)cc1 3.96%
CCc1ccccc1NC(=O)c1ccc(F)c(S(=O)(=O)NC2CCCCCC2)c1 7.47%

Potency, active:
COc1ccc(/C=C/C(=O)c2cc(Br)ccc(=O)c2O)cc1 4.47 µM
CSC1=N/C(=C\C=C\c2cccs2)C(=O)S1 14.1 µM
Nc1nc(-c2sc3nc4c(cc3c2N)CCCC4)nc(N2CCOCC2)n1 3.55 µM
CC(=O)c1cc(C#N)c(SCC(=O)Nc2nccs2)nc1C 7.08 µM
Cc1cc(C=O)c(C)n1-c1ccc(NC2CCCCC2)c([N+](=O)[O-])c1 14.1 µM
CCc1ccc(-c2cc(C(=O)NCc3ccco3)c3ccccc3n2)s1 25.1 µM
O=C(N/N=C/c1ccc([N+](=O)[O-])cc1)c1c[nH]c2ccccc12 2.82 µM
Cc1cccc(NC(=O)c2sc3nc4c(c(-c5ccco5)c3c2N)CCC4)c1 7.94 µM
COc1cc(C(=S)NCc2ccccc2)cc(Br)c1O 35.5 µM
O=C(Oc1ccccc1C(=S)N1CCCCC1)c1cc([N+](=O)[O-])cc([N+](=O)[O-])c1 25.1 µM
O=C1c2ccccc2C(=O)c2c1cccc2N1CCN(Cc2ccccc2)CC1 14.1 µM
Cc1noc(/C=C/N(C)C)c1S(=O)(=O)N1CCCC(C(=O)NCc2ccco2)C1 (stereo not given) 28.2 µM
CCCCCCC(=O)Nc1nc(C)c(-c2csc(Nc3cccc(OC)c3)n2)s1 7.94 µM
Cc1ccc(/C=C/C(=O)Nc2ccc([N+](=O)[O-])c(NC(=O)/C=C/c3ccc(C)o3)c2)o1 12.6 µM
O=C(c1cccnc1)N(c1cc2sc(=O)oc2c2ccccc12)S(=O)(=O)c1ccccc1 11.2 µM
CCc1nc(-c2cc(S(=O)(=O)N3CCN(c4ccc(OC)cc4)CC3)ccc2OC)no1 28.2 µM
OCCC#Cc1ccc(CN2CCN(Cc3ccsc3)C(CCO)C2)cc1 (stereo not given) 11.2 µM
O=[N+]([O-])c1cc([N+](=O)[O-])c2cccnc2c1O 12.6 µM
CCOc1ccc(NC(=O)c2c(NC(=O)Cc3ccccc3)sc3c2CCCCC3)cc1 22.4 µM
COc1cc(SC#N)ccc1N=Cc1c(C)[nH]n(-c2ccc(C)cc2)c1=O 14.1 µM
